Measured values from PubChem BioAssay (EPA / NIEHS).
Activity calls are given as the source filed them. Rule for the calls: active = hit-call score of the fitted dose curve at least 0.9, where 1 is the maximum; inactive = score below 0.9.

Legend:
[1] = ATG_GRE_CIS: Attagene CIS-FACTORIAL HepG2 Assay for human Glucocorticoid Response Elements (GRE) (AID 2282947); conditions: HepG2 GRE cis-reporter, Attagene multiplex mRNA; actives raise or lower the signal
Summary of the method: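 Read-out: fluorescent reporter-transcript fragments separated by capillary electrophoresis after RT-PCR. Transiently transfected HepG2 cells carrying cis-element-driven reporter units were dosed for 24 h; gain or loss of signal fitted against DMSO control.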

[2] = ATG_ISRE_CIS: Attagene CIS-FACTORIAL HepG2 Assay for human Interferon Regulatory Factor 1 (IRF1) binding to an Interferon-Stimulated Response Element (ISRE) (AID 2282948); conditions: HepG2 ISRE cis-reporter (Attagene), mRNA transcription readout; actives raise or lower the signal
Summary of the method: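 Signal reflects induction or loss of ISRE-linked reporter mRNA in transiently transfected HepG2 cells after a 24 h treatment, detected by fluorescent RT-PCR fragments on capillary electrophoresis and normalised to DMSO.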

[3] = ATG_M_32_CIS: Attagene CIS-FACTORIAL HepG2 Assay for M32 Transcription Factor (Internal Marker) (AID 2282949); conditions: HepG2 Attagene cis-factorial M32 reporter, mRNA; actives raise or lower the signal;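 note: background control marker of the multiplexed CIS panel rather than a real target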
Summary of the method: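 Using DMSO as baseline, bidirectional curve fits were applied to reporter mRNA signals. These came from transiently transfected HepG2 cells exposed for 24 h, with RNA analysed by RT-PCR, FAM primer extension, HpaI digestion and CE.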

[4] = ATG_M_06_CIS: Attagene CIS-FACTORIAL HepG2 Assay for M06 Transcription Factor (Internal Marker) (AID 2282950); conditions: HepG2 Attagene CIS-FACTORIAL M06 internal marker reporter; actives raise or lower the signal
Summary of the method: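 HepG2 liver cells, 24 h exposure. Reporter transcripts from transfected cis-element constructs quantified by RT-PCR/capillary electrophoresis fluorescence. Bidirectional curve fit against DMSO.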

[5] = target: Hypoxia-inducible factor 1-alpha (Homo sapiens) (UniProt Q16665); experiment: ATG_HIF1a_CIS: Attagene CIS-FACTORIAL HepG2 Assay for human Hypoxia Inducible Factor 1 (HIF1A) (AID 2282951); conditions: HepG2 Attagene cis-factorial HIF1a reporter transcription; actives raise or lower the signal
Summary of the method: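 HepG2 cells transiently transfected with multiple cis-regulated reporter transcription units measure endogenous transcription factor activity. After 24 h exposure, reporter mRNA is quantified by RT-PCR with 6-FAM labelling, HpaI digestion and capillary electrophoresis. Bidirectional fitting against DMSO.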

[6] = target: Heat shock factor protein 1 (Homo sapiens) (UniProt Q00613); experiment: ATG_HSE_CIS: Attagene CIS-FACTORIAL HepG2 Assay for human Heat Shock Transcription Factor 1 (HSE) (AID 2282953); conditions: HepG2 HSE cis-reporter, Attagene RNA transcription; actives raise or lower the signal
Summary of the method: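 Endogenous transcription factor activity captured via cis-promoter reporter units transfected into HepG2; treatment lasted 24 h. Fluorescence intensity of reporter fragments analysed with bidirectional curve fitting, DMSO baseline.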

[7] = ATG_MRE_CIS: Attagene CIS-FACTORIAL HepG2 Assay for human Metal Responsive Element (MRE) (AID 2282954); conditions: HepG2 MRE cis-reporter transcription, Attagene multiplex; actives raise or lower the signal
Summary of the method: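 RT-PCR/capillary electrophoresis readout of reporter mRNA, 24 h post-dosing, in HepG2 cells transfected with multiplexed cis-regulated reporter constructs. Gain or loss of signal fitted bidirectionally against DMSO baseline.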

[8] = ATG_PBREM_CIS: Attagene CIS-FACTORIAL HepG2 Assay for human Phenobarbital-responsive Enhancer Module (PBREM) (AID 2282955); conditions: HepG2 PBREM cis-reporter, Attagene multiplexed transcription; actives raise or lower the signal
Summary of the method: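 HepG2 cells transiently transfected with multiple cis-regulated reporter units measure endogenous transcription factor activity; 24 h compound exposure. Reporter mRNA quantified by RT-PCR, fluorescent labelling, HpaI digestion and capillary electrophoresis; bidirectional fit versus DMSO.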

[9] = target: Paired box protein Pax-6 (Homo sapiens) (UniProt P26367); experiment: ATG_Pax6_CIS: Attagene CIS-FACTORIAL HepG2 Assay for human Paired Box 6 (PAX6) (AID 2282956); conditions: HepG2 CIS-FACTORIAL PAX6 reporter transcription, RNA readout; actives raise or lower the signal
Summary of the method: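 Values derive from bidirectional curve fitting of reporter mRNA signal relative to DMSO. HepG2 cells bearing transfected cis-regulated MRTUs were exposed for 24 h; transcripts were read by RT-PCR and capillary electrophoresis.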

[10] = ATG_PXRE_CIS: Attagene CIS-FACTORIAL HepG2 Assay for human Pregnane X Receptor Element (PXRE) (AID 2282957); conditions: HepG2 Attagene CIS-FACTORIAL PXRE reporter, mRNA; actives raise or lower the signal
Summary of the method: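 After a 24 h chemical incubation, total RNA from transfected HepG2 cells was reverse-transcribed and reporter cDNA amplified, FAM-labeled, HpaI-digested and sized by capillary electrophoresis. DMSO served as baseline for bidirectional curve fitting.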

[11] = ATG_PPRE_CIS: Attagene CIS-FACTORIAL HepG2 Assay for human Peroxisome Proliferator-activated Response Element (PPRE) (AID 2282958); conditions: HepG2 PPRE cis-element reporter, Attagene transcription factor profiling; actives raise or lower the signal
Summary of the method: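 HepG2 cells are transiently transfected with multiplexed cis-promoter reporter units to report endogenous PPAR activity. After 24 h dosing, reporter mRNA is read by RT-PCR and capillary electrophoresis. Fitting is bidirectional against DMSO.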

[12] = ATG_RORE_CIS: Attagene CIS-FACTORIAL HepG2 Assay for human RAR-related Orphan Receptor Element (RORE) (AID 2282959); conditions: HepG2 Attagene cis-factorial RORE reporter, mRNA; actives raise or lower the signal
Summary of the method: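 HepG2 cells carrying transiently transfected cis-regulated reporter units; RORE-driven reporter mRNA quantified 24 h post-dosing by RT-PCR, 6-FAM primer extension, HpaI digestion and capillary electrophoresis. Bidirectional fit versus DMSO.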

[13] = target: Transcription factor Sp1 (Homo sapiens) (UniProt P08047); experiment: ATG_Sp1_CIS: Attagene CIS-FACTORIAL HepG2 Assay for human Specificity Protein 1 (Sp1) (AID 2282961); conditions: HepG2 Sp1 cis-reporter transcription, actives raise or lower the signal
Summary of the method: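 HepG2 cells transiently transfected with multiplexed cis-regulated reporter constructs, chemical exposure 24 h. Reporter mRNA quantified by RT-PCR with capillary electrophoresis; bidirectional fit relative to DMSO.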

[14] = ATG_SREBP_CIS: Attagene CIS-FACTORIAL HepG2 Assay for human Sterol Regulatory Element Binding (SREBP) (AID 2282962); conditions: HepG2 Attagene cis-factorial SREBP reporter, mRNA; actives raise or lower the signal
Summary of the method: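 Values derive from bidirectional curve fitting with DMSO as baseline. The underlying measurement is reporter mRNA from cis-element-regulated units in transiently transfected HepG2, quantified by RT-PCR and capillary electrophoresis after 24 h exposure.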

[15] = target: Signal transducer and activator of transcription 3 (Homo sapiens) (UniProt P40763); experiment: ATG_STAT3_CIS: Attagene CIS-FACTORIAL HepG2 Assay for human Signal Transducer and Activator of Transcription 3 (STAT3) (AID 2282963); conditions: HepG2, Attagene cis-factorial STAT3 reporter transcription; actives raise or lower the signal
Summary of the method: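 Readout: fluorescent reporter mRNA fragments resolved by capillary electrophoresis. Setup: HepG2 transfected with MRTUs reporting endogenous transcription-factor activity, dosed 24 h. Gain or loss of signal fitted bidirectionally against DMSO control.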

[16] = ATG_TA_CIS: Attagene CIS-FACTORIAL HepG2 Assay for human TA Basal Promoter (AID 2282964); conditions: HepG2 Attagene CIS-factorial TA basal promoter reporter; actives raise or lower the signal
Summary of the method: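 Fluorescence from labelled RT-PCR reporter fragments, separated by capillary electrophoresis, gives the signal. Cells: HepG2 transiently carrying multiple reporter units, 24 h chemical dosing. Gain or loss relative to DMSO.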

[17] = ATG_TCF_b_cat_CIS: Attagene CIS-FACTORIAL HepG2 Assay for human T-Cell-Factor with beta-catenin (TCF/b-cat) (AID 2282965); conditions: HepG2 TCF/beta-catenin cis-reporter transcription, actives raise or lower the signal
Summary of the method: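 HepG2 cells transiently transfected with cis-promoter-driven multiplexed reporter units; reporter mRNA measured 24 h after dosing by RT-PCR, FAM labelling, HpaI digestion and capillary electrophoresis. Bidirectional fitting relative to DMSO baseline.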

[18] = ATG_TAL_CIS: Attagene CIS-FACTORIAL HepG2 Assay for human TAL Basal Promoter (AID 2282966); conditions: HepG2 Attagene cis-factorial TAL promoter reporter; actives raise or lower the signal;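 note: background control endpoint measuring basal TAL promoter reporter mRNA not a specific factor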
Summary of the method: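 Basal-promoter background-control endpoint from a multiplexed HepG2 reporter panel. Cells were exposed 24 h, then reporter mRNA was read by RT-PCR/CE fluorescence and fitted in both directions relative to DMSO.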

[19] = target: Hepatocyte nuclear factor 6 (Homo sapiens) (UniProt Q9UBC0); experiment: ATG_HNF6_CIS: Attagene CIS-FACTORIAL HepG2 Assay for human Hepatocyte Nuclear Factor 6 (HNF6) (AID 2282952); conditions: HepG2 Attagene cis-factorial HNF6 reporter transcription; actives raise or lower the signal
Summary of the method: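 First, HepG2 cells were transfected with the multiplexed cis reporter library and dosed with chemical for 24 h. Next, RNA was reverse-transcribed, PCR-amplified and fluorescently labelled. Finally, HpaI-digested fragments were read by capillary electrophoresis.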

[20] = ATG_Sox_CIS: Attagene CIS-FACTORIAL HepG2 Assay for human SRY-box transcription factor (SOX) (AID 2282960); conditions: HepG2 Attagene cis-factorial SOX reporter, mRNA; actives raise or lower the signal
Summary of the method: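 HepG2 cells transiently transfected with multiple cis-regulated reporter units, then dosed for 24 h. Reporter mRNA quantified by RT-PCR, fluorescent labelling, HpaI digestion and capillary electrophoresis; bidirectional fit versus DMSO.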

Measured: AC50

Sequence of Transcription factor Sp1 (Homo sapiens) (P08047 whole entry, looked up): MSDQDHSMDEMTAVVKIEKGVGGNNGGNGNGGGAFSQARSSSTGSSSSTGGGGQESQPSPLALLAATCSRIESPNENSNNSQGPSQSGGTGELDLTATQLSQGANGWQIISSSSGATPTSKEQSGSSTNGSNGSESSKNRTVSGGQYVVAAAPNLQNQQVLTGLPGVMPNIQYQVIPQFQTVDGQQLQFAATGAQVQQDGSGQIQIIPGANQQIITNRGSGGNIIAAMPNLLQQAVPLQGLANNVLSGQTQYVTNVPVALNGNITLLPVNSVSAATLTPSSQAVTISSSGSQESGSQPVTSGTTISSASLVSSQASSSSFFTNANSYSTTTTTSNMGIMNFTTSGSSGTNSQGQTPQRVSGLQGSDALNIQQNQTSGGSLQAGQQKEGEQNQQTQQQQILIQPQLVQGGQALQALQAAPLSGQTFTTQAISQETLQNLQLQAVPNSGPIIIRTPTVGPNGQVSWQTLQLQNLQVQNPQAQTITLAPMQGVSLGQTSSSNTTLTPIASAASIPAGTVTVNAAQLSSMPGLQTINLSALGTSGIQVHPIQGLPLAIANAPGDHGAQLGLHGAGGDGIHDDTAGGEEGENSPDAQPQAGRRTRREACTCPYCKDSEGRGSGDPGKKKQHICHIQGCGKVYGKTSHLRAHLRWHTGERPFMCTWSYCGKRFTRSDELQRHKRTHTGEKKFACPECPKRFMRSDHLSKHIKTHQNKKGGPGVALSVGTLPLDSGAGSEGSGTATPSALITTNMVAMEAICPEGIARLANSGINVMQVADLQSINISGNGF
Sequence of Hypoxia-inducible factor 1-alpha (Homo sapiens) (Q16665 whole entry, looked up): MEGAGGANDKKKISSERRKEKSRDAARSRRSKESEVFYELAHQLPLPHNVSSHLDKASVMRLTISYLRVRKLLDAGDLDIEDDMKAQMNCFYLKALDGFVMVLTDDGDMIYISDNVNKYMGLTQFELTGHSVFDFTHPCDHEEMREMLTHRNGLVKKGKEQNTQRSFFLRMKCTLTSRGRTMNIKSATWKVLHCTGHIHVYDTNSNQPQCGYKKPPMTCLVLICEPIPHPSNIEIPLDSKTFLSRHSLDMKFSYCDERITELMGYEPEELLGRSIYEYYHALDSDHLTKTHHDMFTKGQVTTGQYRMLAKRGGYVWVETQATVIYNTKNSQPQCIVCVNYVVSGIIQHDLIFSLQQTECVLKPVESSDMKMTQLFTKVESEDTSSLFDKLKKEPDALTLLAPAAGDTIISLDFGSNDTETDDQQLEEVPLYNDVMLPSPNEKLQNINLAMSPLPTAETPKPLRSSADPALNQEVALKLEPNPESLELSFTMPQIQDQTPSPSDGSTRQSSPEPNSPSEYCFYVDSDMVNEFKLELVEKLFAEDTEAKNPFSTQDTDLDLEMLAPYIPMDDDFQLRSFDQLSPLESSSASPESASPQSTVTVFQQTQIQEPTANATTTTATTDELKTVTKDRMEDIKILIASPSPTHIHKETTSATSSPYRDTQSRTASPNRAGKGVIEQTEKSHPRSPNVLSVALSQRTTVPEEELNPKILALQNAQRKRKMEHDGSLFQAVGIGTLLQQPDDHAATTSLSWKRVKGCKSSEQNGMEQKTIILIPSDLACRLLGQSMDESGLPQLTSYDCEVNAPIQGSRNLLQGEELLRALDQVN
Sequence of Heat shock factor protein 1 (Homo sapiens) (Q00613 whole entry, looked up, the tested form may be a part): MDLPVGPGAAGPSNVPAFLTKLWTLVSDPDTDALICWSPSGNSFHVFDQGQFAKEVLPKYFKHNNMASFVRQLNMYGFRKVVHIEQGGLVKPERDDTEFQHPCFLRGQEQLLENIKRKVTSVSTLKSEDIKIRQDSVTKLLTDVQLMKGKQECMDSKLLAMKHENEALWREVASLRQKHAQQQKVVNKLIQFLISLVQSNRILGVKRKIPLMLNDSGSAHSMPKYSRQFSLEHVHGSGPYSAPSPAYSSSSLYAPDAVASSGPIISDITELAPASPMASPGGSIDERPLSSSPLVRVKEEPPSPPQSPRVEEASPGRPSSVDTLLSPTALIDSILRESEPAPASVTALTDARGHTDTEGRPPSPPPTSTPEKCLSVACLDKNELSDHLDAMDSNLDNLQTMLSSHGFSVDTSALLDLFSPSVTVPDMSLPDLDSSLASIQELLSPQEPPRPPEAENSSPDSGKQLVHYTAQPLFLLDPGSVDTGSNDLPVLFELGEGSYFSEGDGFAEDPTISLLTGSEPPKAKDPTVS
Sequence of Signal transducer and activator of transcription 3 (Homo sapiens) (P40763 whole entry, looked up, the tested form may be a part): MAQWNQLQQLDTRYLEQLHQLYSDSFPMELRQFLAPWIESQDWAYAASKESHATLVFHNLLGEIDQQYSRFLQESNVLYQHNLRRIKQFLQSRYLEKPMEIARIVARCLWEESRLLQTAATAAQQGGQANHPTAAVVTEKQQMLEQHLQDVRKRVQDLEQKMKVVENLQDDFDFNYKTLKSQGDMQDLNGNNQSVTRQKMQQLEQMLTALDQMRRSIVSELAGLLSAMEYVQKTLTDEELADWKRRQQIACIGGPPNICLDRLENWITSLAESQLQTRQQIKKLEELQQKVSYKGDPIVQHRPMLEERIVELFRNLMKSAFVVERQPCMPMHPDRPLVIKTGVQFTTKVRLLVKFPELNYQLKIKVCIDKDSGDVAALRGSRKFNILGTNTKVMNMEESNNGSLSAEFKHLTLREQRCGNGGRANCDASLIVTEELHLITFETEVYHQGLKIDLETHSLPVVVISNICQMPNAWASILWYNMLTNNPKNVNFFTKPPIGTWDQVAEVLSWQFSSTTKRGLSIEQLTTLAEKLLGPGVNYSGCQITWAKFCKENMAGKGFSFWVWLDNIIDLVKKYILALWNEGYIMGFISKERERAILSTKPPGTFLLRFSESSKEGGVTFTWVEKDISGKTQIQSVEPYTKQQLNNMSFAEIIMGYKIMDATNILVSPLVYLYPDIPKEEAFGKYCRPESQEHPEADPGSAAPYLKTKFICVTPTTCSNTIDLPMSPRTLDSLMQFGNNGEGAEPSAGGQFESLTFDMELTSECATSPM
Sequence of Paired box protein Pax-6 (Homo sapiens) (P26367 whole entry, looked up): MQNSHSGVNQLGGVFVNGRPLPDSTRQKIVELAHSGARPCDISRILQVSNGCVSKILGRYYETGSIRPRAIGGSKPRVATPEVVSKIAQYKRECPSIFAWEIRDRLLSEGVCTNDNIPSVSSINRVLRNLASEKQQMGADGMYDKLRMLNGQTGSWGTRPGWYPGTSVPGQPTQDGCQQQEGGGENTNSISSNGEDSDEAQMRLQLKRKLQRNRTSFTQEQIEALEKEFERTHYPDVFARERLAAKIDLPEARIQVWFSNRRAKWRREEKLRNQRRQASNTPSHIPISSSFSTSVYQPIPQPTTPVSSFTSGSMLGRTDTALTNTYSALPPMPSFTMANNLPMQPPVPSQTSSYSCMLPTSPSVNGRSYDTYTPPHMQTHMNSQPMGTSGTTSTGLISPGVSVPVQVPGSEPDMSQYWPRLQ
Sequence of Hepatocyte nuclear factor 6 (Homo sapiens) (Q9UBC0 whole entry, looked up, the tested form may be a part): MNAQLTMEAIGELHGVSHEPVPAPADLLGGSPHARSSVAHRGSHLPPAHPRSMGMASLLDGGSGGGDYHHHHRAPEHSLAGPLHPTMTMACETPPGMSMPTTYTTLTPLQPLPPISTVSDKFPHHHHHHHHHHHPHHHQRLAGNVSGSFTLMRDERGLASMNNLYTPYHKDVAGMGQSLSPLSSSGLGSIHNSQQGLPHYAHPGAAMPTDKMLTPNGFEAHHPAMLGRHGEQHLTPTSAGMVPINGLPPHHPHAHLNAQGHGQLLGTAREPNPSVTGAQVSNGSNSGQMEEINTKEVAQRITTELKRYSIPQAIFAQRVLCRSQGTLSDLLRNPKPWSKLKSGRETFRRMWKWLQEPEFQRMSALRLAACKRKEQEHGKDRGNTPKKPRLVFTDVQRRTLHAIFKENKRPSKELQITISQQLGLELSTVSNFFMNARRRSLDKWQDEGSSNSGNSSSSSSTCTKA

On1ccccc1=S
active: [6] 26 µM
not listed: [19] | [20]
inactive: all other assays above

C1=CCCC=CCCC=CCC1
active: [13] 165 µM
not listed: [19] | [20]
inactive: all other assays above

COc1cccc(-c2ccc(/C=C\CN3CCCCCC3)cc2Cl)c1
active: [10] 3.67 µM | [14] 20.5 µM
not listed: [20]
inactive: all other assays above

CCCN(C1CCN(C(=O)C2CCNCC2)CC1)[C@@H]1CCc2ccc(OC)cc2C1
active: [2] 90.6 µM | [8] 157 µM | [10] 100 µM | [13] 177 µM | [17] 113 µM
not listed: [20]
inactive: all other assays above

Cc1ccc(S(=O)(=O)O)cc1C
not listed: [12] | [19]
inactive: all other assays above

CC1(C)C(=O)N(Br)C(=O)N1Br
not listed: [19]
inactive: all other assays above
